According to PubChem BioAssay (NCATS):
Inconclusive results are not listed. Active and inactive are the calls of the source. Calls come from the whole dose curve; as a rule, active = well fitted curve in the direction sought with a large enough effect; inconclusive = small, poorly fitted or top-dose-only effect, or another doubt; inactive = no such curve, though single readings can be large; an effect the other way counts as inactive or inconclusive.

What was measured:
[1] = Confirmatory screen GU Rhodamine qHTS for Zika virus inhibitors qHTS (AID 1347157); note: nearly all actives have a fitted effect of over 70% in size; note: potency is the fitted concentration of half-maximal effect
Summary of the method: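 In dose–response format, inhibition of unlinked protease (25 nM) was measured with 1.5 microM bis-peptide Rhodamine110 substrate. Aprotinin served as the intraplate control.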

[2] = system: Zika virus NS2B-NS3 protease (unlinked complex); test: Primary screen GU Rhodamine qHTS for Zika virus inhibitors: Unlinked NS2B-NS3 protease assay (AID 1347159); note: nearly all actives have a fitted effect of over 60% in size; note: potency is the fitted concentration of half-maximal effect
Summary of the method: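 Percent inhibition derives from the 15-min fluorescence change (ex 480, em 540 nm), normalized to no-enzyme and no-inhibitor wells. Reactions contained 25 nM NS2B-NS3 complex and 1.5 microM substrate in 10 mM Tris-HCl pH 8.0.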

[3] = system: Zika virus NS2B-NS3 protease (linked construct); test: Primary screen NINDS Rhodamine qHTS for Zika virus inhibitors (AID 1347160); note: nearly all actives have a fitted effect of over 55% in size; note: potency is the fitted concentration of half-maximal effect
Summary of the method: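 In 10 mM Tris-HCl pH 8.0 containing 0.01% Tween 20, linked NS2B-NS3 protease (25 nM final) is exposed to test compounds for 15 min. Cleavage of 1.5 microM Rhodamine110 substrate is tracked by fluorescence over 15 min.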

[4] = Confirmatory screen NINDS Rhodamine qHTS for Zika virus inhibitors (AID 1347161); note: nearly all actives have a fitted effect of over 60% in size; note: potency is the fitted concentration of half-maximal effect
Summary of the method: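 Each compound, titrated, sat 15 min with 25 nM linked protease before 1.5 microM Rhodamine110 substrate went in. Fluorescence gain over the next 15 min, in pH 8.0 Tris with Tween 20, gave Hill-fitted curves.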

[5] = Tertiary RLuc qRT-PCR qHTS assay for Zika virus inhibitors (AID 1347169); note: nearly all actives have a fitted effect of over 55% in size; note: potency is the fitted concentration of half-maximal effect
Summary of the method: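 Luminescence read-out: live-cell Renilla luciferase substrate applied to infected Vero cells, signal measured after 1-1.5 hrs. Cells had received compound before ZIKV-RLuc (Cambodian strain, MOI 1-2) infection and were incubated 48-72 hrs at 37 degrees C.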

[6] = system: Zika virus NS2B-NS3 protease; test: Primary screen GU AMC qHTS for Zika virus inhibitors (AID 1347154); note: nearly all actives have a fitted effect of over 70% in size; note: potency is the fitted concentration of half-maximal effect
Summary of the method: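 Fluorogenic AMC-substrate cleavage by noncovalent NS2B-NS3 protease complex (25 nM, pH 8.0 Tris buffer with Tween 20) followed for 15 minutes at room temperature (~20% conversion). Percent inhibition from ex340/em450 signal change, fitted by 4-parameter Hill equation.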

[7] = system: Zika virus NS2B-NS3 protease (linked construct); test: Confirmatory screen NINDS AMC qHTS for Zika virus inhibitors (AID 1347152); note: nearly all actives have a fitted effect of over 70% in size; note: potency is the fitted concentration of half-maximal effect
Summary of the method: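 Linked NS2B-NS3 1 nM, Tris pH 8.0/0.01% Tween 20; cpd 15 min RT dark; + Nle-KRR-AMC 10 µM (Km 18.3 µM); read 0 and 15 min, 340/450 nm; %inh vs controls, 4-param Hill.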

[8] = Vero cells viability qHTS for Zika virus inhibitors (AID 1347167)
Summary of the method: (§1)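 Compounds were tested in concentration series on cells grown in DMEM containing 4% FBS. After 24 to 48 hours, cellular ATP was measured by luminescence with CellTiter Glo.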

[9] = HepG2 cells viability qHTS for Zika virus inhibitors (AID 1347168)
Summary of the method: as §1

[10] = system: Zika virus NS2B-NS3 protease (linked); test: 384 well plate NINDS AMC confirmatory qHTS for Zika virus inhibitors (AID 1347163); note: nearly all actives have a fitted effect of over 50% in size; note: potency is the fitted concentration of half-maximal effect
Summary of the method: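 Linked NS2B-NS3 protease (final 5 nM, 30 nM or 60 nM) was preincubated with compounds (final up to 1 mM) for ~15 minutes. Ac-VKTGKR-AMC substrate (final 30 microM) then reacted for 25 minutes at room temperature in the dark. Fluorescence (ex 355/em 460 nm) was normalized to no-enzyme and no-inhibitor controls.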

[11] = system: Zika virus NS2B-NS3 protease (linked construct); test: 384 well plate NINDS Rhodamine confirmatory qHTS for Zika virus inhibitors (AID 1347164);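 note: fluorescence from protease cleavage of Ac-LKRR-rhodamine 110 substrate; potency is the fitted concentration of half-maximal effect; nearly all actives have a fitted effect of over 65% in size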
Summary of the method: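 Fluorescence read at ex 485 nm/em 538 nm, 25 min after adding 10 microM Ac-LKRR-Rd substrate at room temperature in the dark; signal normalized to no-enzyme and no-inhibitor controls. Enzyme final 5, 30 or 60 nM; compounds, ~15 min preincubation.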

[12] = ZIKV-mCherry secondary qHTS for Zika virus inhibitors (AID 1347158); note: potency is the fitted concentration of half-maximal effect
Summary of the method: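 Vero, 5,000 cells/well, o/n 37 °C; cpd pin-transferred in DMSO; ZIKV-mCherry MOI 1, 48-72 h 37 °C; 32% PFA stock fix, Hoechst; imaged 10x DAPI/mCherry; mCherry+ threshold 450 RFU; % infection.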

[13] = system: Zika virus NS2B-NS3 protease (unlinked complex); test: Confirmatory screen GU AMC qHTS for Zika virus inhibitors (AID 1347153); note: nearly all actives have a fitted effect of over 70% in size;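 for Potency: enzyme at 25 nM with substrate at 10 µM below its Km of 18.3 µM; potency is the fitted concentration of half-maximal effect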
Summary of the method: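 Compounds were preincubated 15 min at room temperature with 25 nM noncovalent NS2B-NS3 protease at pH 8.0; AMC substrate added at 10 microM and 15-min fluorescence gain (340/450 nm) converted to percent inhibition, fitted 4-parameter.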

Measured: Potency

OC/C=C/C=C/[C@H]1Cc2cc(O)cc(O)c2O1
inactive: [3] | [5]
active: [1] 22.1 µM | [2] 39.8 µM | [4] 27.8 µM

Cc1ccccc1C#Cc1ccc(CCC(=O)O)cc1
active: [2] 14.1 µM

COc1ccc(C(=O)C2CCN(CC(=O)N(Cc3nc4c(c(=O)[nH]3)COCC4)CC3CC3)CC2)cc1
inactive: [1] | [2] | [4]

C#CCN(Cc1cc2c(=O)[nH]c(C)nc2cc1Br)c1ccc(C(=O)NCc2cccnc2)cc1
active: [1] 44.1 µM | [2] 39.8 µM | [4] 31.2 µM
inactive: [3]

CC(=O)O[C@H]1C(=O)[C@@]2(C)[C@H]([C@H](OC(=O)c3ccccc3)[C@]3(O)C[C@H](OC(=O)[C@H](O)[C@@H](NC(=O)c4ccccc4)c4ccccc4)C(C)=C1C3(C)C)[C@]1(OC(C)=O)CO[C@@H]1C[C@@H]2O
inactive: [6] | [2] | [3]

C=C[C@H]1[C@H](O[C@@H]2O[C@H](CO)[C@@H](O)[C@H](O)[C@H]2O)OC=C(C(=O)OC)[C@H]1CCOC(=O)c1cc(O)c(O)c(O)c1
active: [2] 15.8 µM | [3] 8.91 µM | [4] 10.8 µM
inactive: [7] | [8] | [9] | [5]

COc1cc(/C=C/C(=O)OC[C@H]2O[C@@](CO)(O[C@H]3O[C@H](CO)[C@@H](O)[C@H](O)[C@H]3O)[C@@H](OC(=O)/C=C/c3ccc(O)c(OC)c3)[C@@H]2O)ccc1O
inactive: [2]

CC1(C)CC[C@]2(C(=O)O)CC[C@]3(C)C(=CCC4[C@@]5(C)C[C@@H](O)[C@H](O)C(C)(C)C5CC[C@]43C)C2C1 (stereo not given in full)
inactive: [8] | [9]
active: [1] 8.57 µM | [2] 14.1 µM | [3] 10 µM | [4] 6.07 µM | [10] 56.2 µM | [11] 6.31 µM | [5] 9.06 µM

CC1(C)CC2=C3C=CC4C5(C)CCC(O)C(C)(C)C5CCC4(C)C3(C)CCC2(C)C(O)C1 (stereo not given)
active: [1] 13.6 µM | [2] 15.8 µM | [3] 8.91 µM | [4] 10.8 µM
inactive: [12] | [8] | [9]

COc1ccc(Cl)c(Nc2nc3ccccc3nc2NS(=O)(=O)c2cccc(NC(=O)C(C)(C)N)c2)c1
inactive: [8] | [9]
active: [1] 5.55 µM | [12] 15.8 µM | [2] 7.94 µM | [3] 5.01 µM | [4] 5.55 µM | [10] 2.51 µM | [11] 3.98 µM | [5] 14.7 µM

CC(C)c1cc2c(c(O)c1O)[C@@]13CCCC(C)(C)[C@@H]1[C@H](OC3=O)C2=O
active: [2] 8.91 µM

N#CC(c1ccnc(OCc2ccc(CN3CCOCC3)cc2)n1)c1nc2ccccc2s1 (stereo not given)
active: [1] 31.2 µM | [2] 3.98 µM | [3] 7.94 µM | [4] 31.2 µM | [11] 5.01 µM
inactive: [7] | [13] | [8] | [9]

CC(C)[N+]1(C)C2CCC1CC(OC(=O)C(CO)c1ccccc1)C2 (stereo not given)
inactive: [6] | [2] | [3]

COc1c2c(cc3c1-c1c(cc4c(c1OC)OCO4)CC(C)C(C)C3)OCO2 (stereo not given)
inactive: [2]

CCc1c(-c2ccccc2)c(-c2ccccc2)nn1-c1ccccc1-c1cccc(OCC(=O)O)c1
active: [7] 13.9 µM | [13] 27.8 µM | [1] 3.12 µM | [2] 6.31 µM | [3] 3.55 µM | [4] 3.12 µM | [10] 3.98 µM | [11] 2.51 µM
inactive: [8] | [9]

O=C(O)c1ccccc1NCCc1ccccc1
active: [6] 31.6 µM

O=C(N/N=C/c1ccc(O)c(O)c1)c1cc2ccccc2cc1O
inactive: [7] | [8] | [9]
active: [1] 2.32 µM | [3] 5.01 µM | [4] 6.55 µM | [10] 50.1 µM | [11] 0.447 µM | [5] 6.18 µM

CCOc1cc(CC(=O)NC(CC(C)C)c2ccccc2N2CCCCC2)ccc1C(=O)O (stereo not given)
active: [2] 20 µM

COc1cc(Nc2nc3ccccc3nc2NS(=O)(=O)c2ccc(NC(=O)c3ccc(OC)c(C)c3)cc2)cc(OC)c1
inactive: [10] | [8] | [9]
active: [7] 12.4 µM | [13] 11.1 µM | [1] 3.12 µM | [2] 2.82 µM | [3] 8.91 µM | [4] 2.78 µM | [11] 22.4 µM
